# Measured values taken from PMC8222333, “AsCas12a ultra nuclease facilitates the rapid generation of therapeutic cell medicines”.
# Changes are numbered by the printed parent chain.
# B1: GCCA (dsDNA)
# DNA 1: GCTATCTAGTGCTCAGTACGCACTGGCCAAGGAAACTTCTGGCAGGACCAGGTCATGAGATCGGAAGAGCACACGTCTGAACTCCAGTCA
# DNA 2: TGACTGGAGTTCAGACGTGTGCTCTTCCGATCTCATGACCTGGTCCTGCCAGAAGTTTCCTTGGCCAGTGCGTACTGAGCACTAGATAGC
# RNA: AAUUUCUACUCUUGUAGAUAGGAAACUUCUGGCAGGACC
# B2: GTAT (dsDNA)
# DNA 1: B1 DNA 1 with C27T, C28A, A29T
# DNA 2: B1 DNA 2 with T62A, G63T, G64A
# RNA: B1 RNA
# B3: GTCA (dsDNA)
# DNA 1: B1 DNA 1 with C27T
# DNA 2: B1 DNA 2 with G64A
# RNA: B1 RNA
# B4: GTGC (dsDNA)
# DNA 1: B1 DNA 1 with C27T, C28G, A29C
# DNA 2: B1 DNA 2 with T62G, G63C, G64A
# RNA: B1 RNA
# B5: GGCG (dsDNA)
# DNA 1: B1 DNA 1 with C27G, A29G
# DNA 2: B1 DNA 2 with T62C, G64C
# RNA: B1 RNA
# B6: GGGG (dsDNA)
# DNA 1: B1 DNA 1 with C27G, C28G, A29G
# DNA 2: B1 DNA 2 with T62C, G63C, G64C
# RNA: B1 RNA
# B7: GTAA (dsDNA)
# DNA 1: B1 DNA 1 with C27T, C28A
# DNA 2: B1 DNA 2 with G63T, G64A
# RNA: B1 RNA
# B8: GCGC (dsDNA)
# DNA 1: B1 DNA 1 with C28G, A29C
# DNA 2: B1 DNA 2 with T62G, G63C
# RNA: B1 RNA
# Molecular target: dAsCas12a E174R (Acidaminococcus sp., UniProt U2UMQ6 1-1307, E174R;D908A;E993A;D1235A)
# Assay: Spec-seq (native PAGE EMSA with sequencing of bound and unbound); 25 mM Tris-HCl pH 7.4, 150 mM KCl, 5 mM MgCl2, 10% glycerol, 1 mM DTT, 40 ng/uL salmon sperm DNA; 400 nM Cas12a, 480 nM crRNA, 50 nM library, 37 C 1 h; native PAGE at room temperature; high values mean tight binding
# Settings: protein: recombinant
# 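Note: relative affinity from the bound to unbound sequence frequency ratio in Spec-seq.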
row,Binder,binding signal [lnKA]
1,B1,-8.91
2,B2,-8.95
3,B3,-8.52
4,B4,-8.98
5,B5,-8.97
6,B6,-8.85
7,B7,-9
8,B8,-8.88

# Molecular target: dAsCas12a S542R (Acidaminococcus sp., UniProt U2UMQ6 1-1307, S542R;D908A;E993A;D1235A)
# Assay: as above
# Settings: protein: recombinant
row,Binder,binding signal [lnKA]
1,B1,-6.67
2,B2,-8.41
3,B3,-6.38
4,B4,-8.4
5,B5,-8.43
6,B7,-8.01
7,B8,-8.38

# Molecular target: d-enCas12a (Acidaminococcus sp., UniProt U2UMQ6 1-1307, E174R;S542R;K548R;D908A;E993A;D1235A)
# Assay: as above
# Settings: protein: recombinant
row,Binder,binding signal [lnKA]
1,B1,-4.72
2,B2,-5.69
3,B3,-2.71
4,B4,-5.24
5,B5,-5.65
6,B6,-5.75
7,B7,-5.51
8,B8,-5.81

# Molecular target: d-enCas12a-Ultra (Acidaminococcus sp., UniProt U2UMQ6 1-1307, E174R;S542R;K548R;M537R;F870L;D908A;E993A;D1235A)
# Assay: as above
# Settings: protein: recombinant
row,Binder,binding signal [lnKA]
1,B1,-1.33
2,B2,-3.33
3,B3,-0.526
4,B4,-2.1
5,B5,-2.64
6,B6,-3.49
7,B7,-3.27
8,B8,-3.32
